Laboratory results published in PubChem BioAssay (EPA / NIEHS).
Several values for one entry are separate records, joined by “and”; a condition that tells them apart may be missing. Identical values can stand only once. Records with an inconclusive call do not appear. Where a structure was tested more than once in an assay, its records may differ in their call. Activity calls are given as the source filed them. The calls were made as follows, unless noted: active = hit-call score of the fitted dose curve at least 0.9, where 1 is the maximum; inconclusive = response in the unintended direction; inactive = score below 0.9.

Assays:
[1] = molecular target: human RAR-related Orphan Receptor beta (RORb), RORB (gene 6096) (UniProt Q92753); experiment: ATG_RORb_TRANS: Attagene TRANS-FACTORIAL HepG2 Assay for human RAR-related Orphan Receptor beta (RORb) (AID 2283010)
In short: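 Readout is reporter-gene mRNA induction, detected as fluorescence after RT-PCR and capillary electrophoresis, fitted for gain of signal against DMSO controls. Transiently transfected HepG2 liver cells carrying GAL4-UAS reporter constructs were treated for 24 hours.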

[2] = molecular target: human RAR-related Orphan Receptor gamma (RORg), RORC (gene 6097) (UniProt P51449); experiment: ATG_RORg_TRANS: Attagene TRANS-FACTORIAL HepG2 Assay for human RAR-related Orphan Receptor gamma (RORg) (AID 2283011)
In short: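 Activity is scored as increase in GAL4-UAS reporter mRNA over DMSO, detected by fluorescent RT-PCR and capillary electrophoresis in HepG2 cells transiently expressing a RORg-Gal4 chimera, 24 h after dosing.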

[3] = molecular target: Retinoic acid receptor RXR-alpha (Homo sapiens) (UniProt P19793); experiment: ATG_RXRa_TRANS: Attagene TRANS-FACTORIAL HepG2 Assay for human Retinoid X Receptor alpha (RXRa) (AID 2283012)
In short: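 Transient transfection of human HepG2 with multiple GAL4-UAS reporter constructs; 24 h compound exposure; total RNA isolated, reverse-transcribed, PCR-amplified, 6-FAM labelled, HpaI-cut, resolved by capillary electrophoresis. Positive-direction fit versus DMSO.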

[4] = molecular target: human Retinoid X Receptor beta (RXRb), RXRB (gene 6257) (UniProt P28702); experiment: ATG_RXRb_TRANS: Attagene TRANS-FACTORIAL HepG2 Assay for human Retinoid X Receptor beta (RXRb) (AID 2283013)
In short: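 Transfect HepG2 with GAL4-UAS multi-reporter constructs (chimeric NR-Gal4, TRANS format); dose compound 24 h; isolate RNA, RT-PCR, FAM primer extension, HpaI digest; quantify by capillary electrophoresis; positive direction vs DMSO.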

[5] = read-out: E-selectin (Homo sapiens) (UniProt P16581); experiment: BSK_3C_Eselectin: BioMAP Diversity Plus: 3C Assay for Eselectin Biomarker Activity (AID 2283015; active = hit-call score of the fitted dose curve at least 0.9, where 1 is the maximum; inactive = score below 0.9); settings: primary human endothelial cells (HUVEC); actives raise or lower the signal
In short: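 Human vascular endothelium from umbilical vein is exposed to test chemicals for 24 h. E-selectin levels are read by ELISA and compared with DMSO controls.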

[6] = read-out: Interleukin-1 alpha (IL1a), IL1A (gene 3552); experiment: BSK_BE3C_IL1a: BioMAP Diversity Plus: BE3C Assay for Interleukin-1 alpha (IL1a) Biomarker Activity (AID 2283016; active = hit-call score of the fitted dose curve at least 0.9, where 1 is the maximum; inactive = score below 0.9); settings: primary human bronchial epithelial cells; actives raise or lower the signal
In short: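 BE3C primary human bronchial epithelium; cpd 24 h; IL-1a by ELISA; bidirectional fit vs DMSO; parallel SRB (0.1% SRB, 10% TCA fix, 560 nm) for cytotoxicity.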

[7] = read-out: Monocyte Chemoattractant Protein-1 (MCP1), CCL2 (gene 6347); experiment: BSK_3C_MCP1: BioMAP Diversity Plus: 3C Assay for Monocyte Chemoattractant Protein-1 (MCP1) Biomarker Activity (AID 2283017; active = hit-call score of the fitted dose curve at least 0.9, where 1 is the maximum; inactive = score below 0.9); settings: primary human endothelial cells (HUVEC); actives raise or lower the signal
In short: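 Endothelial cells from human umbilical vein are dosed with chemical, cultured 24 h, then assayed for MCP-1 by ELISA; both increases and decreases are modelled against DMSO controls.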

[8] = read-out: Monocyte Chemoattractant Protein-1 (MCP1), CCL2 (gene 6347); experiment: BSK_4H_MCP1: BioMAP Diversity Plus: 4H Assay for Monocyte Chemoattractant Protein-1 (MCP1) Biomarker Activity (AID 2283018; active = hit-call score of the fitted dose curve at least 0.9, where 1 is the maximum; inactive = score below 0.9); settings: primary human endothelial cells (HUVEC); actives raise or lower the signal
In short: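 ELISA read-out of MCP-1 from human vascular endothelial primary cells taken at 24 hours after compound exposure. Activity was fitted in both directions relative to DMSO, which served as negative control.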

[9] = read-out: Human Leukocyte Antigen - DR isotype (HLADR), HLA-DRA (gene 3122); experiment: BSK_3C_HLADR: BioMAP Diversity Plus: 3C Assay for Human Leukocyte Antigen - DR isotype (HLADR) Biomarker Activity (AID 2283019; active = hit-call score of the fitted dose curve at least 0.9, where 1 is the maximum; inactive = score below 0.9); settings: primary human endothelial cells (HUVEC); actives raise or lower the signal
In short: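 Endothelial cells from human umbilical vein are treated with test chemical; after 24 h, HLA-DR levels are measured by ELISA. Data are fitted in both directions using DMSO as the baseline.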

[10] = molecular target: human Thyroid Receptor alpha (THRa1), THRA (gene 7067) (UniProt P10827); experiment: ATG_THRa1_TRANS: Attagene TRANS-FACTORIAL HepG2 Assay for human Thyroid Receptor alpha (THRa1) (AID 2283014)
In short: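 First, HepG2 cells receive multiple GAL4-UAS reporter units and the chimeric receptor. They are then dosed for 24 h, after which RNA is reverse-transcribed, amplified, labelled, HpaI-cut and sized by capillary electrophoresis; gain relative to DMSO is scored.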

Measured: AC50

Chain of human RAR-related Orphan Receptor gamma (RORg), RORC (gene 6097) (P51449 whole entry, looked up, the tested form may be a part): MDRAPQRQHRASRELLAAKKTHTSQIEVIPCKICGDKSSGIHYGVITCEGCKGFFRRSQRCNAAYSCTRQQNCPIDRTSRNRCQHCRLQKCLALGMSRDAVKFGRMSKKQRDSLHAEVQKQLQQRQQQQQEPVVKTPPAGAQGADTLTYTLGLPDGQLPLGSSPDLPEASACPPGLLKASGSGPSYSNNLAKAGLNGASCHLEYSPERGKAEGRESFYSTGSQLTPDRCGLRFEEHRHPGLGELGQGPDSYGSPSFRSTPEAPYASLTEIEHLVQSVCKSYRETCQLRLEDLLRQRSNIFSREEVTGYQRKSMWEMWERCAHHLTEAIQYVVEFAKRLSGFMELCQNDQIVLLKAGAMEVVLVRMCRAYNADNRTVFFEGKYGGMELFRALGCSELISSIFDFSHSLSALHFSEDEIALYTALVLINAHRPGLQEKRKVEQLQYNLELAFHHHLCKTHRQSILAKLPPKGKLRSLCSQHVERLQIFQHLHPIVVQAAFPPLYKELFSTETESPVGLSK
Chain of human Retinoid X Receptor beta (RXRb), RXRB (gene 6257) (P28702 whole entry, looked up, the tested form may be a part): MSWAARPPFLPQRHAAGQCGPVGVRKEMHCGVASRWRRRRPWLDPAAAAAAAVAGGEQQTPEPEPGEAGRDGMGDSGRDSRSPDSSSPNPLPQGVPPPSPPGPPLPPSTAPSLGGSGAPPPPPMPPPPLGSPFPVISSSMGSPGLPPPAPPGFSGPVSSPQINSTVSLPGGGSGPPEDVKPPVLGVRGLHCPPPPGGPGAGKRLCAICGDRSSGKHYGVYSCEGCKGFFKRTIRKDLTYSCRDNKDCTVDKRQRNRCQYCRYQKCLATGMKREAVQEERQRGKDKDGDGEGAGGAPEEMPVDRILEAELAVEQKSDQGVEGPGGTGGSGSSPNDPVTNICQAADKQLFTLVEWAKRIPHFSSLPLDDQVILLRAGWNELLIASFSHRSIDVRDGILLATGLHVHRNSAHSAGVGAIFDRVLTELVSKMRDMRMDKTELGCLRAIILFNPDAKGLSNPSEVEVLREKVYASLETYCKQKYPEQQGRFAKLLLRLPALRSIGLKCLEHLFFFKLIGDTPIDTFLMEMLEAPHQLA
Chain of E-selectin (Homo sapiens) (P16581 whole entry, looked up): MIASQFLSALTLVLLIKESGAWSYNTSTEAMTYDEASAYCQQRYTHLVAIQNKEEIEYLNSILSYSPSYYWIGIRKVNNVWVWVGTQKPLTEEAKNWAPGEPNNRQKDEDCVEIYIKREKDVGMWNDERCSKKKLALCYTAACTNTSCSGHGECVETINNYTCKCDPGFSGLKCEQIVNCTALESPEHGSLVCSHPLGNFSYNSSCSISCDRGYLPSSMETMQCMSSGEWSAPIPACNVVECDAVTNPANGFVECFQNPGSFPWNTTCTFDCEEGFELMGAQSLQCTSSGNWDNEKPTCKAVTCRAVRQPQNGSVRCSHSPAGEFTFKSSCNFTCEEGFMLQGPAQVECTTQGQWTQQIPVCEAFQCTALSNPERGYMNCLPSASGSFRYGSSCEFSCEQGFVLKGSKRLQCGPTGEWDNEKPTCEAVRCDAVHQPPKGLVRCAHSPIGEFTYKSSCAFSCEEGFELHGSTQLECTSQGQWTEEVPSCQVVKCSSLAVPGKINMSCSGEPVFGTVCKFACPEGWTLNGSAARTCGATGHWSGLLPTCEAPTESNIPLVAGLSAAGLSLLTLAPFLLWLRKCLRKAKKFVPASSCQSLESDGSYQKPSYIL
Chain of Retinoic acid receptor RXR-alpha (Homo sapiens) (P19793 whole entry, looked up, the tested form may be a part): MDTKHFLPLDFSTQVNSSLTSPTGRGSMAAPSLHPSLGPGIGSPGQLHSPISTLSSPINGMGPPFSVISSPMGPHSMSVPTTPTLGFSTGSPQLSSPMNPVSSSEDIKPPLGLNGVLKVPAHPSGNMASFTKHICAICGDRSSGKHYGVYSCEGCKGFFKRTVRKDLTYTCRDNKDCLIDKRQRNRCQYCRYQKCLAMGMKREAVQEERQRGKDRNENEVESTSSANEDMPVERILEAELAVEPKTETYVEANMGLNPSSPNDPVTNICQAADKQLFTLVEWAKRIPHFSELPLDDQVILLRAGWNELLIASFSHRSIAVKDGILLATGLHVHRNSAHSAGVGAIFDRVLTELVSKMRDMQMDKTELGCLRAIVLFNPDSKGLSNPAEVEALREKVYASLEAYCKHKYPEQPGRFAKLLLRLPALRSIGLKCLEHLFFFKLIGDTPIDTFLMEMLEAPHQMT
Chain of human RAR-related Orphan Receptor beta (RORb), RORB (gene 6096) (Q92753 whole entry, looked up, the tested form may be a part): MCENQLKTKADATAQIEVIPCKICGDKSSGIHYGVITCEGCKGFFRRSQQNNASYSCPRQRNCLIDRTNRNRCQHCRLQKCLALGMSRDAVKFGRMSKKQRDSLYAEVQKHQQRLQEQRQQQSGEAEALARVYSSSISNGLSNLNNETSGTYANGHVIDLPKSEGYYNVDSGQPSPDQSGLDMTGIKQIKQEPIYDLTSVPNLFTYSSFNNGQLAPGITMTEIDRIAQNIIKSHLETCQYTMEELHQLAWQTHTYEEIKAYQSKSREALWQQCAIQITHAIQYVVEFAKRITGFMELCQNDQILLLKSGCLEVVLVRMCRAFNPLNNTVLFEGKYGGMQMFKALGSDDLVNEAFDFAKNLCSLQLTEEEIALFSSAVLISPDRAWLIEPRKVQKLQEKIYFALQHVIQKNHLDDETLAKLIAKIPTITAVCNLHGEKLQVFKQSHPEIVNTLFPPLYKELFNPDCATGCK
Chain of human Thyroid Receptor alpha (THRa1), THRA (gene 7067) (P10827 whole entry, looked up, the tested form may be a part): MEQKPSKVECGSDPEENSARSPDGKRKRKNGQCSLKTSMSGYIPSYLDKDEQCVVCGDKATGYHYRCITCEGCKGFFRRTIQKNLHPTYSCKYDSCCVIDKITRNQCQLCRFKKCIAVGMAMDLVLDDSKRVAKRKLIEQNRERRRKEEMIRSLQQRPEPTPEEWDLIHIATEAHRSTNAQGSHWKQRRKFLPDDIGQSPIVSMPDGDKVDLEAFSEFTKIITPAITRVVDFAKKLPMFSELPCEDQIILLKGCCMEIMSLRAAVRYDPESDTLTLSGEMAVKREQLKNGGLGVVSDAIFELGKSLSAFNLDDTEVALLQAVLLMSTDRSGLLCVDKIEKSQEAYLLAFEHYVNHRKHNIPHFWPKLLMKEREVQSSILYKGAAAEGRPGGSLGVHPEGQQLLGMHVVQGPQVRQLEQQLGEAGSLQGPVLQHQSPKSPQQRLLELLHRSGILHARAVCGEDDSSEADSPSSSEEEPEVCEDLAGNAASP

Nc1cc2c3c(c1)C(c1ccccc1)=N[C@@H](NC(=O)c1cccnc1)C(=O)N3CC2
not listed: [10]
inactive: all other assays above

O=C(O)C=CC(F)(C(F)(F)F)C(F)(F)F
not listed: [2] | [4] | [5]
inactive: all other assays above

CCC(C)(C)c1ccc(O)cc1
active: [4] 9.83 µM
not listed: [2] | [5] | [10]
inactive: all other assays above

Nc1ccc2ccccc2c1
not listed: [4] | [5]
inactive: all other assays above

C=C(C)C(=O)OCC1CO1 (centres undefined)
inactive: [1]

O=[N+]([O-])c1ccc(Cl)c(Cl)c1
not listed: [2] | [5]
inactive: all other assays above

CC(C)(C)OOC(C)(C)C
not listed: [2] | [4]
inactive: all other assays above

CC(O)C(F)(F)C(F)(F)F (centres undefined)
not listed: [2] | [5] | [10]
inactive: all other assays above

O=C(O)C1C(C(=O)O)C2(Cl)C(Cl)=C(Cl)C1(Cl)C2(Cl)Cl (centres undefined)
inactive: [1] | [10] | [6] | [7] | [8] | [9]

OCC(F)(F)OC(F)(F)C(F)(F)OC(F)(F)C(F)(F)OC(F)(F)F
inactive: [1] | [2] | [3] | [4] | [10] | [6] | [8]
active: [4] 32.2 µM | [7] 45.4 µM and 14.5 µM | [8] 45.4 µM | [9] 31.5 µM and 49.7 µM

N#C/C=C/c1ccccc1
inactive: [1] | [2] | [4] | [10]

Cc1ccc(C(=O)Cl)cc1
inactive: [1] | [2] | [3]

ClC(Cl)=C(c1ccc(Cl)cc1)c1ccccc1Cl
inactive: [1] | [3]
active: [4] 27.7 µM | [6] 14.2 µM | [7] 12.1 µM | [8] 5.93 µM | [9] 10.4 µM

C/C(=N\NC(=O)Nc1cc(F)cc(F)c1)c1ncccc1C(=O)O
inactive: [1] | [3] | [4] | [10]

CCCCCCCc1ccc(O)cc1
active: [4] 11.1 µM and 48.7 µM | [5] 35.2 µM | [6] 35.7 µM | [7] 37.6 µM | [8] 29.1 µM | [9] 25.3 µM
inactive: [1] | [2] | [3] | [4] | [10]

Cc1ccc(N)cc1N
not listed: [10]
inactive: all other assays above

CC(C)CBr
inactive: [1] | [10]

O=C(O)C(F)(F)C(F)(F)C(=O)O
not listed: [4]
inactive: all other assays above

COC(=O)C(F)(F)C(F)(F)OC(F)(C(F)(F)F)C(F)(F)OC(F)=C(F)F (centres undefined)
active: [4] 31.8 µM and 41.3 µM and 28.2 µM
not listed: [5]
inactive: all other assays above

N#Cc1ccc(O)cc1
inactive: [1] | [2] | [3] | [4] | [10]

CC(Cl)CN(C)C (centres undefined)
active: [9] 7.97 µM
not listed: [2] | [4] | [10]
inactive: all other assays above

CO/N=C(/C(=O)OC)c1ccccc1COc1ccccc1C
inactive: [1] | [3] | [4] | [10]

O=c1ssc(Cl)c1Cl
inactive: [1] | [3] | [10]
active: [6] 12.2 µM | [7] 8.43 µM | [8] 3.92 µM | [9] 3.59 µM

CCOP(=S)(S)OCC
inactive: [1] | [5] | [6] | [7] | [8] | [9]

ClC(Cl)c1ccccc1
inactive: all assays above
